GALK inh: inhibits human galactokinase; P51570; recombinant GALK, Kinase-Glo ATP luminescence, 1 h; Potency, µM (doses to about 57.5 µM), without a hit: at the top dose activity, negative = inhibition, most hits filed as inhibitors; 44,000 tested, under 10 active; AID 1347072;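 further: plate controls were full GALK reaction for no effect and reaction lacking GALK for full effect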
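Compounds were pinned into ATP buffer, then GALK-galactose mix was added (final 5 nM enzyme, 35 uM ATP, 100 uM galactose, pH 8.0). After 1 h at room temperature, Kinase-Glo Plus was added and luminescence read.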
DRV1 agonist: GPR32 (DRV1) agonism, beta-arrestin recruitment; hit rate 2.5% among 48,000; activation, % at 76.9 µM; CHO-K1 GPR32 beta-arrestin PathHunter luminescence, 90 min; zero percent set by DMSO-only wells; O75388;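 active means activation of at least 60% and not above a set upper limit, about 1 call in 100 departs from these limits; inconclusive means activation of 40% to 60%, or above that upper limit; inactive means activation under 40%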; further: 0% is about no effect
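GPR32 activation in stably transfected CHO-K1 cells, detected as beta-arrestin recruitment by enzyme-fragment complementation. Compound exposure: 90 min, 37 °C.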
GALC G270D act: raises human GALC G270D mutant activity in cells | P54803 | 145M-Twi-hGALC-G270D cells (Twitcher mouse brain line with human GALC G270D), HMU-beta-Gal fluorescence, 48 h | Potency, µM (series often up to 57.5 µM), most hits filed as activators | hit rate 0.1% among 45,000; further: potency means the concentration at half of the fitted maximal effect; 0% is about no effect; nearly all actives have a fitted effect of over 65% in size
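Mutant human GALC (G270D), stably expressed in a Twitcher mouse brain cell line lacking endogenous GALC, is measured in live-treated cells via 6-hexadecanoylamino-4-methylumbelliferyl-β-galactoside hydrolysis (0.1 mM final, pH 5.2) with fluorescent detection.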
NTMT1 inh: blocks human N-terminal methyltransferase 1 activity; NTMT1 MTase-Glo SAH luminescence, purified enzyme; Potency, µM (series often up to 114 µM), without a hit: at the highest dose activity change, negative = inhibition, most hits filed as inhibitors; hit rate 2.5% among 59,000; Q9BV86;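 further: potency means the concentration at half of the fitted maximal effect; plate controls were DMSO vehicle for no effect and no enzyme for full effect; nearly all actives have a fitted effect of over 65% in size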
Target sequence (Q9BV86 whole entry, looked up): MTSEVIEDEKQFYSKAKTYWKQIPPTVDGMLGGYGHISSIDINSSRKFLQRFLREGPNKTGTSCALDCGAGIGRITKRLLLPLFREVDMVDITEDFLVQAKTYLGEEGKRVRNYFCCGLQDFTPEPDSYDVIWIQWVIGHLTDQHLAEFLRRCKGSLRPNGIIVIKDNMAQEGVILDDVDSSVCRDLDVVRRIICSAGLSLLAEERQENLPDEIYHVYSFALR
B2AR arrestin ag: beta-arrestin recruitment by human beta2-adrenergic receptor ligands. P07550. HTLA Tango cells, beta-arrestin recruitment, luciferase luminescence, 18 h. Potency, µM (series often up to 46.1 µM), most hits filed as activators. 44,000 tested, under 10 active. AID 1347077;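 further: potency means the concentration at half of the fitted maximal effect; 0% = DMSO and full agonism = EC100 isoproterenol or metaproterenol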
Target sequence (P07550 whole entry, looked up): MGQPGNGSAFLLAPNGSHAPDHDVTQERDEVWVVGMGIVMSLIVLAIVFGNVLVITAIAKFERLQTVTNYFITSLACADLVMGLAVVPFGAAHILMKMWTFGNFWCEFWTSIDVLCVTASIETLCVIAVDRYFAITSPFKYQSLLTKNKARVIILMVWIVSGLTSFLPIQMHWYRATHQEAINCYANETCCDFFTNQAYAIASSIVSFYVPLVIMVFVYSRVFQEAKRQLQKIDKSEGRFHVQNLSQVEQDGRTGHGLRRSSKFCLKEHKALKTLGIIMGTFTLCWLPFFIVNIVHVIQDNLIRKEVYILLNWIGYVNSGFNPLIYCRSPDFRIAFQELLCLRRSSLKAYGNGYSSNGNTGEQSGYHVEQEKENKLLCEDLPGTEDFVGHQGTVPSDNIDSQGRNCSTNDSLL
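First, Tango cells carrying beta2-AR and beta-arrestin fusions received compound up to 46 microM. After 18 hr at 37 degrees C, luciferase substrate was added for 15 minutes, then luminescence gave %Activity for curve fitting.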
Active calls of the source: *; i = inactive; u = inconclusive; x = no result shown; ! = not active in a repeat; [ ] = another dose, or the depositor's remark. Only some compounds are listed: those with a hit (about 3.6% of all), similar ones and a draw of the others. Unless noted, the call rests on the fitted dose curve; in most records, active means well fitted curve in the direction sought with a large enough effect; inconclusive means small, poorly fitted or top-dose-only effect, or another doubt; inactive means no such curve, though single readings can be large; an effect the other way counts as inactive or inconclusive.

SMILES | GALK inh | DRV1 agonist | GALC G270D act | NTMT1 inh | B2AR arrestin ag
CCOCCCNc1ncnc2c1cnn2-c1ccc(C)c(C)c1 | -2% | 89* | i | u | i
O=C(NCC(c1cccs1)S(=O)(=O)c1cccs1)c1ccc(F)c(F)c1 (stereo not given) | 1% | 95* | i | u | i
CC(=O)N1c2ccc(S(=O)(=O)NCCC(=O)Nc3ccc(Br)c(C)c3)cc2CC1C (stereo not given) | 3% | 69* | i | -1% | i
CCOCOC[C@H](C[C@H](C)C(=O)NO)NC(=O)c1ccc(Oc2ccccc2)cc1 | x | x | x | 4% | x
CN(C)c1ccc(C(=C2C=CC(=[N+](C)C)C=C2)c2ccc(N(C)C)cc2)cc1 | x | -79 | i | 20µM* | x
Cc1ccc2c(c1)c(=O)c1ccccc1n2CCCC(=O)Nc1c(F)cccc1F | -4% | 11 | 1.1µM* | 6% | i
Cc1ccc(Cl)cc1N1CCN(CCNC(=O)Nc2ccc(Cl)cc2)CC1 | 3% | 84* | i | 5% | i
CC(=O)c1cccc(NS(=O)(=O)c2ccc3c(c2)NC(=O)CC(=O)N3)c1 | -3% | 0 | i | 4% | i
COc1cc(O)c([C@H](CC(=O)N2CC(C)CC(C)C2)c2ccc3c(c2)OCO3)c(OC)c1 (stereo not given in full) | x | x | x | 6% | x
COCCCNC(=O)Cn1c(=O)n(Cc2ccc(C(=O)NCc3ccc(C)cc3)cc2)c(=O)c2ccccc21 | 1% | 98* | i | 79µM* | i
CCCCOc1ccc(C(=O)N2CCC(c3nc4ccccc4o3)CC2)cc1 | -10% | -11 | i | -10% | i
O=c1[nH]nc2c3c(cccc13)NC(CN1Cc3ccccc3C1)=N2 | x | x | x | 22% | x
S=P(c1ccccc1)(c1ccccc1)c1nc(CCCc2ccccc2)n2ccccc12 | x | x | x | 0%[57.5 µM] | x
CN(Cc1ccco1)S(=O)(=O)c1nnc(NC(=O)c2cccc(Cl)c2)s1 | -2% | u | i | 2% | i
COc1cccc(NC(=O)Cn2c(=O)n(Cc3ccco3)c(=O)c3cc(OC)c(OC)cc32)c1 | 2% | 74* | i | -3% | i
Cc1nn2c(=O)cc(COC(=O)c3ccc(NC(=O)COc4ccccc4F)cc3)nc2s1 | 5% | 62* | i | u | i
O=c1cc(-c2ccccc2)oc2cc(O)c(O)c(O)c12 | x | x | x | 28µM*! | x
CCCn1c(=N)c(C(=O)NCC2CCCO2)cc2c(=O)n3cc(C)ccc3nc21 (stereo not given) | -1% | -8 | 13µM* | -4% | i
COC(=O)Cc1cc2c(c([N+](=O)[O-])c1)N(C(=O)CC[C@H](N)C(=O)O)CC2 | x | x | x | -7%[57.5 µM] | x
Oc1c(C(c2ccccc2Cl)N2CCN(Cc3ccccc3)CC2)sc2nc(-c3ccco3)nn12 (stereo not given) | -4% | 94* | i | 5% | i
C#CC(C)(CC)NC(=O)Cn1nnc(-c2ccc(OCc3ccccc3C)cc2)n1 (stereo not given) | 9% | 62* | i | -27% | i
CC1(C)CC2C(O)C3=C(CC(C)(O)C2C1)C(=O)OC3O (stereo not given) | x | x | x | 8%[57.5 µM] | x
O=C(COc1ccc(Cl)cc1)NCCc1csc(-c2ccc(C(F)(F)F)cc2)n1 | -5% | -19 | i | u | i
Cc1sc(NC(=O)Cc2ccc3c(c2)OCO3)nc1-c1ccc2c(c1)CCN2C(=O)c1ccccc1 | x | x | x | -1% | x
COc1ccc(CCN2CCC(CNC(=O)c3cnn(-c4cccc(Cl)c4)c3C3CCN(C(=O)OC(C)(C)C)CC3)CC2)cc1 | 0% | -21 | i | 79µM* | i
SMILES | GALK inh | DRV1 agonist | GALC G270D act | NTMT1 inh | B2AR arrestin ag
CCOCCCNc1ncnc2onc(C)c12 | 3% | 1 | i | 11% | i
Cc1ccc(-n2ncc3c(NCCc4ccccc4)ncnc32)cc1C | -1% | 8 | i | -2% | i
O=C(Nc1ccc2oc(-c3cccnc3)nc2c1)c1ccc(-c2ccccc2)o1 | 0% | -1 | i | u | i
COc1ccc(NC(=O)c2c(C)oc3ccc(O)c(CN4CCCC(C)C4)c23)cc1Cl (stereo not given) | 1% | -22 | i | -6% | i
Cc1oc(-c2ccccc2)nc1CCC(=O)c1ccc(CC2SC(=O)NC2=O)cc1 (stereo not given) | x | 74* | i | 35%[57.5 µM] | x
O=S(=O)(Nc1ccc(S(=O)(=O)Nc2nccs2)cc1)c1ccc2ccccc2c1 | x | x | x | 10% | x
C=CC(=O)Nc1cc(Nc2ncc(Cl)c(-c3c[nH]c4ccccc34)n2)c(OC)cc1N(C)CCN(C)C | x | x | x | 20µM* | x
N#Cc1ccc(NS(=O)(=O)c2ccc(NC(=O)Cc3ccc(F)c(Cl)c3)cc2)cc1 | x | x | x | 9% | x
CC(=O)NCCNC(=O)CCCn1c(=O)[nH]c2ccsc2c1=O | 2% | -16 | i | 4% | i
Cc1ccc(OCC(=O)Nc2ccc3c(c2)sc(=O)n3C)cc1 | 1% | 73* | i | 4% | i
O=C(c1ccc(Cl)cc1)N1CCN(c2ccnc3cc(Cl)ccc23)CC1 | x | x | x | 8%[57.5 µM] | x
COc1ccc(-c2c(C)c3ccc(O)c(CN4CCCC(C)C4)c3oc2=O)cc1OC (stereo not given) | 1% | -23 | 20µM* | -3% | i
O=[N+]([O-])c1ccc(/C=N\O)o1 | x | 22 | i | 24%[57.5 µM] | x
COc1ccc(-c2nc3ccccc3o2)cc1NC(=O)c1cccnc1 | 3% | 86* | i | -6% | i
Cc1ccc(C(N)=O)cc1Nc1nccc(-c2cn(C(C)C)c3cnccc23)n1 | x | x | x | 11µM* | x
Cc1ccc(-n2ncc3c(NC(C)c4ccccc4)ncnc32)cc1 (stereo not given) | -2% | u | i | 0% | i
C[C@@H]1O[C@@H](O[C@H]2[C@H](O)[C@@H](O)[C@H](OC3CCC4(C)C5CCC(C)(C(CO)OC6OC(CO)C(O)C(O)C6O)CC5=CCC4C3(C)C)O[C@@H]2CO)[C@H](O)[C@H](O)[C@H]1O (stereo not given in full) | x | x | x | -10%[12.6 µM] | x
COc1cc(Cl)c(C)cc1NC(=O)Cn1ncc2c([nH]c3ccccc32)c1=O | 1% | -11 | i | -22% | i

Screening results deposited in PubChem by National Center for Advancing Translational Sciences (NCATS).
